Laboratory results from PubChem BioAssay (Tox21).
Inconclusive results are not listed. The source made the active and inactive calls. The call rests on the fitted dose curve; in most records, active means well fitted activation curve with a large enough effect in the signal ratio in the repeat runs (not every such curve was filed as active); inconclusive means weak or mixed curves, or effect the other way; inactive means no such curve, though single readings can be large or run the other way; the % refers to the signal ratio.

What follows are compounds tested against Glucocorticoid receptor (Homo sapiens) (UniProt P04150) (assay: qHTS assay to identify small molecule agonists of the glucocorticoid receptor (GR) signaling pathway (AID 720691)). Settings: GR-bla HeLa, beta-lactamase reporter ratio, 18 h; series mostly up to 62.4 µM; activation: at the top concentration.
In short: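 Agonist mode in a HeLa line carrying a GRE-controlled beta-lactamase reporter. Compounds act for 18 h at 37 C before a 2 h room-temperature FRET substrate step and fluorescence reading.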
On the % scale 0 is the no-effect control and ±100 the full control effect.

Glucocorticoid receptor (Homo sapiens), sequence (P04150 whole entry, looked up): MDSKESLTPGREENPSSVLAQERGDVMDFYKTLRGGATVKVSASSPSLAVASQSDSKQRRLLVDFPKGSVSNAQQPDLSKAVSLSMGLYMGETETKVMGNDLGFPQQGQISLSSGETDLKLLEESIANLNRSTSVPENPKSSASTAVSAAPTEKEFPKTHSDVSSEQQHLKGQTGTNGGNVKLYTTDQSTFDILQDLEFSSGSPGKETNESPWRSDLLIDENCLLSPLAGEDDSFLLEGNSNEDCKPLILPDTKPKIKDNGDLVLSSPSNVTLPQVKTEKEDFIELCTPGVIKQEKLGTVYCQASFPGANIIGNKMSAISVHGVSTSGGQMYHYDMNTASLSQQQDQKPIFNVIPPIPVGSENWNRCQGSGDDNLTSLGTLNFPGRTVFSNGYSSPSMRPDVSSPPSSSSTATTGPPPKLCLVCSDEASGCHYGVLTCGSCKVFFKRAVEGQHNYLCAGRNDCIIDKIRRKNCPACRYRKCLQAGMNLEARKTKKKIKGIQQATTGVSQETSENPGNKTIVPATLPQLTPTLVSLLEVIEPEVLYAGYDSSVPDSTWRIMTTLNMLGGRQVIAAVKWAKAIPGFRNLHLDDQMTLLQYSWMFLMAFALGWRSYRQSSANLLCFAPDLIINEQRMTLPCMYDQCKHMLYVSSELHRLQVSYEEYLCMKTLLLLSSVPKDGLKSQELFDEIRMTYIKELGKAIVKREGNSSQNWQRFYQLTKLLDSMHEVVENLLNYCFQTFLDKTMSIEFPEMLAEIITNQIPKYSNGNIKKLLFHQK

SMILES	outcome	activation
COP(=O)(OC)C(O)C(Cl)(Cl)Cl (stereo not given)	inactive	
Cc1cc(Cl)ccc1OCC(=O)O	inactive	
O=C(O)COc1ccc(Cl)cc1Cl	inactive	
O=C(O)C(Cl)Cl	inactive	
O=c1nc(O)n(Cl)c(=O)n1Cl	inactive	
CCCCCCCCCCCCCC[P+](CCCCCC)(CCCCCC)CCCCCC		-0.736% (inactive)
CCC(=O)C(CC(C)N(C)C)(c1ccccc1)c1ccccc1 (stereo not given)	inactive	
CC(Cl)(Cl)C(=O)O	inactive	
Nc1ccc(Cl)cc1	inactive	
O=C(O)CCl	inactive	
CC[N+](CC)(CC)CC	inactive	
O=C(O)c1nc(Cl)ccc1Cl	inactive	
Cc1cc(Cl)ccc1N	inactive	
CCCCCCCCCCn1cc[n+](C)c1		-8.34% [at 79.2 µM] (inactive)
COc1ccc(N)cc1	inactive	
Nc1ccccc1	inactive	
O=c1[nH]c(=O)n(Cl)c(=O)n1Cl	inactive	
O=P1(N(CCCl)CCCl)NCCCO1 (stereo not given)	inactive	
C1CCC(NC2CCCCC2)CC1	inactive	
CCCn1cc[n+](C)c1	inactive	
